Bioassay records as filed in PubChem.
The list is not random: actives were taken first. Their share in the collection is about 1.3%.
3CLpro inhibitor = SARS-CoV 3CLpro protease inhibition; P0C6X7; recombinant SARS-CoV 3CLpro, quenched FRET peptide cleavage; inhibition, % at 6 µM; actives 0.14% (n = 290,000); in the data active = inhibition above about 12%
PrPC TRFRET = cell surface PrPC inhibition, primary TR-FRET screen. P04156. TR-FRET read-out. inhibition, % at 13.8 µM. actives 0.43% (n = 370,000); in the data active = inhibition above about 24%; also: 0% = median of the test wells and 100% = reference compound wells
PrP 5UTR inh = inhibition of PrP 5' UTR reporter expression. AID 488862. actives 0.35% (n = 340,000). cell-based PrP 5' UTR mRNA reporter, plate reader. inhibition, % (test concentration not listed); in the data active = inhibition above about 52%; also: 0 = median of the neutral control wells
CCHF vOTU inh-1 = blocks the CCHF virus ovarian tumor domain protease | CCHFV vOTU protease, Pep-AMC fluorescence | inhibition, % at 11.5 µM | actives 0.55% (n = 370,000) | AID 651958; also: 0% = vehicle wells with enzyme and 100% = no enzyme wells
CCHF vOTU inh-2 = confirmation of CCHF virus vOTU protease inhibitors; shares compounds with CCHF vOTU inh-1; inhibition, % at 11.5 µM; actives 17% (n = 1,900); Recombinant CCHFV vOTU, Pep-AMC fluorescence
An asterisk follows results filed as active; · = no result shown. Rule as the data show it, unless noted: active = inhibition above about 30%; inactive = the rest.

SMILES | 3CLpro inhibitor | PrPC TRFRET | PrP 5UTR inh | CCHF vOTU inh-1 | CCHF vOTU inh-2
CC(C)(C)c1ccccc1NC(=O)Nc1nc(C(N)c2ccccc2)cs1 (stereo unspecified) | · | 0 | · | 0 | ·
Oc1ccc(CN2CCN(Cc3ccccc3)CC2)c2cccnc12 | 2 | 0 | -1 | 5 | ·
CC1(C(=O)Nc2cccc(OC(F)(F)F)c2)Cc2c(-c3ccc4c(c3)OCO4)ccnc2O1 (stereo unspecified) | · | 4 | · | 31* | -11
COC(=O)[C@@]12C[C@@H](CC(=O)NCc3ccccc3)C(=O)N(CCc3ccc(OC)c(OC)c3)C1=CCC(C)(C)C2 | · | 1 | · | 20 | ·
COC(=O)[C@H](Cc1c[nH]c2ccccc12)NC(=O)Cc1c[nH]c2ccccc12 | -7 | 8 | -18 | 4 | ·
Cc1cc(C)c(C#N)c(N2CCN(C(=O)C3COc4ccccc4O3)CC2)n1 (stereo unspecified) | · | -8 | -17 | 48* | -30
COc1ccccc1C1C(C(=O)c2cc3ccccc3o2)=C(O)C(=O)N1CCN(C)C (stereo unspecified) | -2 | -3 | -17 | 11 | ·
Cc1ccc(NS(=O)(=O)c2ccc(-c3coc(C)n3)cc2)c(Br)c1 | -2 | 1 | -6 | 13 | ·
COc1cc(C(=O)NNC(=S)NC(=O)c2ccc(Cl)cc2)cc(OC)c1OC | 4 | -6 | -11 | 30* | -4
COc1ccc(OC)c(Nc2cc3ccccc3c(=O)[nH]2)c1 | · | -3 | 11 | 99* | 90*
CC(C)C[C@H]1CN([C@@H](Cc2ccc(O)cc2)CN2CCCC2CN2C(=S)NC[C@@H]2Cc2ccccc2)C(=S)N1CC1CCCCC1 (stereo partly specified) | · | 15 | · | 30* | -9
CCOC(=O)[C@]12CCC=C1N(CCC1=CCCCC1)C(=O)[C@H](CC(=O)NCc1cccc(C(F)(F)F)c1)C2 | · | -5 | · | 20 | ·
CCCCNC(=O)c1cccc(S(=O)(=O)N2CC3(C)CC2CC(C)(C)C3)c1 (stereo unspecified) | · | 9 | -7 | 31* | 14
N#Cc1c(N)n(-c2cccc(C(=O)O)c2)c2nc3ccccc3nc12 | -4 | -9 | -3 | -376 | ·
COC(=O)[C@]12C[C@H](CC(=O)NCc3cccc(C(F)(F)F)c3)C(=O)N(CCC3=CCCCC3)C1=C[C@H](C(C)C)O[C@@H]2C1CC1 | · | 12 | · | 33* | 7
CCN1CCN(Cc2ccc(NC(=O)c3ccc(C)c(NC(=O)c4nccn4C)c3)cc2C(F)(F)F)CC1 | · | 1 | 12 | 12 | ·
O=C1Nc2cc(C(=O)NCC3CCCO3)ccc2S/C1=C/c1ccccc1F (stereo unspecified) | 6 | 2 | 11 | 31* | -23
Cc1cccn2c(=O)nc(SCC(=O)N3CCC(C)CC3)nc12 | · | -8 | -16 | -5 | ·
COc1ccc(N2CC(C(=O)Nc3nnc(C4CCCCC4)s3)CC2=O)cc1 (stereo unspecified) | 1 | -2 | -21 | 30* | 5
O=C(NCCc1ccccc1Cl)[C@@H]1CCCN1C(=O)[C@@H](NS(=O)(=O)c1ccc(F)cc1F)C1CCCCC1 | · | 5 | · | 34* | -9
CCOc1ccc(C2C(C(=O)c3ccc(C)o3)=C(O)C(=O)N2CCCN(CC)CC)cc1 (stereo unspecified) | 4 | 0 | -14 | 3 | ·
Cc1ccc(SCC(=O)OCC(=O)NC2CCCCCCC2)cc1 | · | 2 | -24 | 30* | 4
COc1ccc(C=C2SC(=S)N(CCCC(=O)Nc3ccc(C(=O)O)c(O)c3)C2=O)cc1OC | · | -44 | · | 22 | ·
COC(=O)c1c(NC(=O)c2ccccc2)sc2c1CC(C)(C)NC2(C)C | -3 | 1 | -2 | 0 | ·
CC1CCc2c(sc(NC(=O)c3ccco3)c2C(=O)O)C1 (stereo unspecified) | 0 | 0 | -35 | 32* | 0
CCCCNC(=O)c1nc(-c2cnccn2)oc1-c1ccc(Cl)cc1 | · | 1 | · | -58 | ·
Nc1c2c(=O)[nH]c(O)cc2nn1-c1ccccc1 | · | -8 | -30 | 63* | -11
Nc1c(C(=O)Nc2ccc3c(c2)OCCO3)nnn1Cc1ccc(Br)cc1 | · | 12 | -91 | 31* | -9
Cc1cccc(NC2=C(NCCO)C(=O)c3ccccc3C2=O)c1 | 3 | -22 | -8 | 54* | 16
O=C(COC(=O)/C=C/c1ccc(S(=O)(=O)N2CCOCC2)cc1)NCc1ccccc1 | 5 | -1 | -12 | -6 | ·
